The source of these data is ChEMBL document CHEMBL4513216, “Probing the Open Global Health Chemical Diversity Library for Multistage-Active Starting Points for Next-Generation Antimalarials” (ACS Infect Dis, 2020).

SMILES strings stand for the structures. Out of some 69,000 compounds screened, about 8,600 (12%) showed an effect of 50% or more. Many of the other results were omitted from the sample, so strong results are more common in it than they were.

In the test the test system is Plasmodium berghei. Briefly: Screen against P. berghei liver stage (PbLuc), transformed with Luciferase, at 10uM. It counts as functional, HepG2. The conditions noted are these: tested at 10 uM.
Take `CCn1ncc2[nH]c(-c3ccc(OC)c(COC)c3)nc21`: the INHIBITION was determined as -45.8%.
With `CC(c1ccco1)N(C)Cc1cc2cc3c(cc2[nH]c1=O)OCO3` (stereo not given) the figure was 16.9%.
`O=C(O)Cc1nc2nccc(-c3ccc(F)cc3)n2n1`: the INHIBITION was 11.5%.
Regarding `CCOCCN1CCN(C=C2NN=C(c3occc3C)O2)CC1CC` (stereo not given), the INHIBITION came to 76.7%.
In the case of `CC(C)(C)Nc1nc(-c2cccnc2)c(-c2ccnc(NCCO)n2)s1`, the INHIBITION was determined as 59%.
With `CCCC(=O)N1CCC(Nc2nc(O)cc(-c3ccsc3)n2)CC1` the figure was 10.7%; with `COc1ncc(-c2nccn2CCN(C)C)cn1`, -13.2%; with `COC(=O)C(CNC(=O)Nc1cn[nH]c1)Cc1cccc(C)c1` (stereo not given), 11.9%.
Turning to `O[C@@H]1CN(CC2=Cc3cc(Cl)ccc3OC2)CC[C@H]1N1CCCCCC1`, the INHIBITION is listed as 31.9%.
Regarding `CCN(C)CC1CCN(c2ncc(Br)cn2)C1` (stereo not given), the INHIBITION was determined as 26%.
On to `Cc1nc(C)n(CC2CCCN2Cc2nc(N)c3ccccc3n2)n1` (stereo not given), for which the INHIBITION was determined as 59.7%.
In the case of `O=C(NC1CC(=O)N(C2CC2)C1)c1ccc(Cl)s1` (stereo not given), the INHIBITION is on record as 33.1%.
For the compound `COCCN1CCN(CC(C)(O)c2cccc(C(F)(F)F)c2)CC1` (stereo not given), the INHIBITION turned out to be 37.3%.
For the compound `CCc1ncc(C(=O)N(CC)CCOC)cn1`, the INHIBITION was 29.2%.
For `CSC1(CNC(=O)NC(C)c2ccc(F)cc2)CCOCC1` (stereo not given), the INHIBITION came to 16.5%.
As for `CC(C)C(=O)NC1CCCN(C(=O)c2cc3ccccc3cc2O)C1` (stereo not given), the INHIBITION amounted to -13.3%.
Turning to `CCOC1CC2(CCN(C(=O)COC)CC2)c2cc(F)ccc21` (stereo not given), the INHIBITION amounted to 19.8%.
Consider `N#Cc1ccc(CCC(=O)N2CCC(CN3CCOCC3)CC2)cc1`, for which the INHIBITION amounted to 37.7%.
On to `Cc1nc(C(C)(C)C)sc1C(=O)NCCNc1ncccn1`, for which the INHIBITION was 10%.
Turning to `O=C(Nc1ccc(-n2cccn2)cc1)N1C[C@H](O)[C@@H](N2CCOCC2)C1`, the INHIBITION is on record as 44.3%.
On to `O=S(=O)(c1ccc(Cl)cc1)N1CCN(CCCn2ccnc2)CC1`, for which the INHIBITION turned out to be 76.7%.
For the compound `NC(=O)C(CNC(=O)CCc1ccccc1)Cc1ccc(F)cc1` (stereo not given), the INHIBITION is listed as 33.4%.
In the case of `CCn1cc(CNc2ccc3nccnc3c2)cn1`, the INHIBITION worked out at 18.8%.
Turning to `Cc1cc(C)n(CC2CN(CC(=O)NC3CCOCC3)CCO2)n1` (stereo not given), the INHIBITION was found to be 36.1%.
Consider `CCN(Cc1ccc2c(c1)OCO2)S(=O)(=O)N(C)C(C)C`, for which the INHIBITION was -4.16%.
With `Cc1ccc(O)c(C(=O)N2CCOCC2c2c(C)n[nH]c2C)c1` (stereo not given) the figure was 1.563%; with `c1ccc(CO[C@H]2CO[C@@]3(CCCN(Cc4cccnc4)C3)C2)nc1`, -17.1%.
With `COCC(C)N(Cc1ccccc1OC)C(=O)c1cc(C)[nH]c(=O)c1` (stereo not given) the figure was 29.4%; with `CC(C)N1CCC(C(=O)NC[C@H]2CCc3ccccc3O2)CC1`, 61.5%.
Turning to `NCC(=O)N1CCC(c2cccc(Oc3ccccc3)n2)CC1`, the INHIBITION was determined as 75.9%.
As to `COc1ccccc1-c1nc(C(=O)N2CCOCC2)n2ccncc12`, the INHIBITION came to 32.5%.
Regarding `Cc1ccnc(NC(=O)C2CCN(CCCn3ccnc3)CC2)c1`, the INHIBITION was 61.9%.
Consider `O=S(=O)(NCc1cn2ccccc2n1)N1CCOCC1`, for which the INHIBITION is -38.6%.
On to `CSCCN1CCN(c2nc(N)ncc2C)CC1`, for which the INHIBITION was 19.4%.
With `CCc1ccc(-c2c(C)c(-c3cnn(C)c3)nc(N)c2C#N)o1`, the INHIBITION came to -7.7%.
With `COC(=O)c1ccc(C(=O)N2CCC(c3nnc(C)s3)CC2)cc1`, the INHIBITION is 20.4%.
As for `CC[C@H](C)Nc1ncc(-c2ccn(C3CCN(C(C)=O)CC3)n2)cn1`, the INHIBITION worked out at 24.8%.
With `OC(c1ccccc1)C1CCN(Cc2csc(-c3ncccn3)n2)CC1` (stereo not given) the figure was 59.8%; with `Cc1nn(C)cc1CN(C)C(=O)c1ccccn1`, 8.7%.
For `CN(C)S(=O)(=O)N1C[C@H]2CC[C@@H](C1)N(Cc1ccc3c(c1)OCCO3)C2`, the INHIBITION was determined as 20.6%.
In the case of `CC(NC(=O)CCC1CCCCC1)c1nnc2n1CCC2` (stereo not given), the INHIBITION is listed as -31.8%.
With `Cc1noc(C)c1CN1CCO[C@H]2CN(Cc3ccc(F)cc3)C[C@H]21` the figure was 49.2%; with `COCC(=O)N1CCC2(CC1)CC(CC(=O)NC1CC1)c1ccccc12` (stereo not given), 25.6%; with `O=S(=O)(CCN1CCc2c(ncn2C2CC2)C1)c1ccccc1`, -11.4%.
For the compound `O=C(NCc1ccncc1)Nc1cc(C(F)(F)F)c[nH]c1=O`, the INHIBITION was 11.083%.
For the compound `Cn1ccnc1CN1CCC(CCC(=O)Nc2ccccc2Cl)CC1`, the INHIBITION is recorded as 9.72%.
With `CNC(=O)[C@@]12CCO[C@@H]1CCN(S(=O)(=O)c1ccccc1C)C2` the figure was 6.6%; with `COc1c(CNC2CCc3c(F)cccc32)c(C)nn1C` (stereo not given), -16%.
For the compound `CCN(CC)c1nc2ccsc2c(=O)n1CCC(=O)NCc1cccs1`, the INHIBITION is 30.2%.
For the compound `C1CCN(CCOC2CCNCC2)CC1`, the INHIBITION is 3.63%.
As for `Cc1ccc(F)c(S(=O)(=O)N2CCCC2c2ccncc2)c1` (stereo not given), the INHIBITION was determined as 45.3%.
Consider `O=C(N[C@@H]1CCN(c2nccc3ccccc23)C[C@H]1O)c1cnccn1`, for which the INHIBITION amounted to 5.78%.
For the compound `CCN(C(=O)NCc1ccccc1OC(F)F)C(C)c1cccnc1` (stereo not given), the INHIBITION turned out to be 50.1%.
For the compound `Cc1nc(C2CCCN(C(=O)c3cc(Cl)c[nH]3)C2)sc1C` (stereo not given), the INHIBITION worked out at 40.9%.
For the compound `CNC(=O)NC(C)c1c(F)cccc1Cl` (stereo not given), the INHIBITION is on record as 50.8%.
